Our source for the growth inhibition values is PubChem BioAssay (NCI).

Compounds without any hit were thinned out: in the full panel of roughly 79,000, 15% have a hit. Unmarked numbers belong to inactive results. Active and inactive are the calls of the source. No stated cut-off is given here; in the data, active means growth inhibition above about 70%; inactive means the rest.

Assay [1] is described as follows: NCI Yeast Anticancer Drug Screen. Data for the rad50 strain (AID 155).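 Further: 0% = growth of vehicle-only cultures of the same strain.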 The settings on record: S. cerevisiae rad50 strain growth inhibition; at 50.0 µM; hits give high values. The gist of the method: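 A DNA repair-deficient yeast mutant serves as the test organism; compound-induced growth inhibition is calculated against vehicle-treated cells.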
Assay [2] can be described thus: NCI Yeast Anticancer Drug Screen. Data for the mec2-1 strain (AID 157). The settings on record: S. cerevisiae mec2-1 strain, at 50.0 µM, hits give high values. The gist of the method: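 Test agents were screened against the mec2-1 yeast strain, with defined DNA repair or cell cycle alteration. Growth was scored as inhibition against vehicle-only controls.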
The nature of assay [3]: NCI Yeast Anticancer Drug Screen. Data for the sgs1 mgt1 strain (AID 161).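 Further: 0% = growth of cultures given vehicle only.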 The settings on record: S. cerevisiae sgs1 mgt1 strain, at 50.0 µM, hits give high values. The gist of the method: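 Inhibition of yeast growth, normalised to vehicle-treated controls, is reported for a strain bearing genetic alterations in DNA damage repair.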
Assay [4] can be described thus: NCI Yeast Anticancer Drug Screen. Data for the cln2 rad14 strain (AID 165).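 Further: 0% = growth equal to vehicle treated cultures.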 The settings on record: S. cerevisiae cln2 rad14 strain, at 50.0 µM, hits give high values. A digest of the protocol:
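Growth of compound-exposed yeast (cln2 rad14 genotype) measured and expressed as inhibition relative to vehicle.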

Assay [5] in a line: NCI Yeast Anticancer Drug Screen. Data for the bub3 strain (AID 167). The settings on record: S. cerevisiae bub3 mutant strain, at 50.0 µM, hits give high values. The gist of the method:
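Inhibition values come from growth of compound-treated mutant yeast normalised to vehicle-treated controls.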

Assay [6] in a line: NCI Yeast Anticancer Drug Screen. Data for the mlh1 rad18 strain (AID 175). The settings on record: S. cerevisiae mlh1 rad18 strain growth inhibition; at 50.0 µM; hits give high values. The gist of the method: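 In this whole-cell yeast screen, a strain with altered DNA damage repair is challenged with compound, and its growth is measured against matched vehicle-treated controls.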

As for `CCN(CC)CCNc1ccc(OC)c2sc3ccccc3c(=O)c12`, the growth inhibition in assay [1] was 53.6%; in assay [2] it was 25.4%; in assay [3], 20.9%; in assay [4], -7.85%; in assay [5] it was 40.4%; in assay [6], 24.6%.

Turning to `CN(N=O)c1c([N+](=O)[O-])cc2c(c1[N+](=O)[O-])Cc1ccccc1-2`, the growth inhibition was 0.4% in assay [1]; -4.3% in assay [2]; -8.8% in assay [3]; 17.6% in assay [4]; 14.7% in assay [5]; 19.4% in assay [6].

For the molecule `COc1ccc2nc(C(C)(O)c3ccccc3)ccc2c1` (stereo not given), the growth inhibition in assay [1] was -1.6%; in assay [2], -8.15%; in assay [3], 6%; in assay [4], -6.85%; in assay [5], 2.65%; in assay [6], -29.1%.

Take `COc1ccc(-c2cc3cc(CCCOC4OC(COC5OCC(O)C(O)C5O)C(O)C(O)C4O)cc(OC)c3o2)cc1OC` (stereo not given): the growth inhibition was 31% in assay [1]; 17.4% in assay [2]; 34.6% in assay [3]; 23.8% in assay [4]; 8.8% in assay [5]; 23.4% in assay [6].

For `CC1CC2(CCC1OCc1ccccc1)OCCO2` (stereo not given), the growth inhibition in assay [1] was 0.25%; in assay [2] it was -6.85%; in assay [3], -2.3%; in assay [4] it was 2.2%; in assay [5], 13.3%; in assay [6], -1.7%.

`COc1ccc(C(C#N)NNC(=O)c2ccccc2O)cc1OC` (stereo not given): the growth inhibition was 14.9% in assay [1]; 0.85% in assay [2]; 6.6% in assay [3]; 4.2% in assay [4]; 35.2% in assay [5]; -18.9% in assay [6].

Consider `O=C(N=Nc1c(O)[nH]c2c(Cl)cc(Cl)cc12)c1ccccc1O`, for which the growth inhibition in assay [1] was -1.1%; in assay [2] it was -0.55%; in assay [3], -9.5%; in assay [4], 12.5%; in assay [5], -8.95%; in assay [6], 3.85%.

As to `COc1cc2c(cc1OC)C1CC(O)(c3nccc4cc(OC)c(OC)cc34)CCN1CC2` (stereo not given), the growth inhibition in assay [1] was 21.1%; in assay [2] it was -1.8%; in assay [3], -3.9%; in assay [4], 10.7%; in assay [5], -1.3%; in assay [6] it was -14.1%.

`CN(C)CCN(C)C(=N)N`: the growth inhibition was -10.3% in assay [1]; -4.25% in assay [2]; -6.45% in assay [3]; -7.5% in assay [4]; -6.55% in assay [5]; -10.9% in assay [6].

For the molecule `CCOC(=O)C(O)Cc1ccc(N)cc1` (stereo not given), the growth inhibition in assay [1] was 5.8%; in assay [2], 12.2%; in assay [3], 12.3%; in assay [4], 9.85%; in assay [5], 12.8%; in assay [6] it was 2.85%.

As to `CC1=CC(C)(C)NC(=S)N1c1ccc(C)cc1S(=O)(=O)O`, the growth inhibition in assay [1] was 28.5%; in assay [2] it was -1.7%; in assay [3], -18%; in assay [4] it was -16.2%; in assay [5], 7.95%; in assay [6], 27.9%.

For the molecule `Cc1ccc(S(=O)(=O)OCCOCCOc2ccc(C(C)(C)CC(C)(C)C)cc2)cc1`, the growth inhibition was 49.7% in assay [1]; 1.05% in assay [2]; 34% in assay [3]; 4.3% in assay [4]; 3.8% in assay [5]; 27% in assay [6].

Take `O=C1Nc2ccccc2/C1=N/N1C(=O)CSC1=S`: the growth inhibition in assay [1] is 28.6%; in assay [2] it was 15%; in assay [3] it was 32.5%; in assay [4], 7.2%; in assay [5], 15.6%; in assay [6], 29.1%.

For the molecule `N#Cc1ccc(OCc2nc(N)nc(N)c2-c2ccc(Cl)cc2)cc1`, the growth inhibition in assay [1] is -4.4%; in assay [2] it was 5.35%; in assay [3] it was -16.4%; in assay [4] it was -10%; in assay [5], 20.8%; in assay [6] it was 14.8%.

Regarding `CC(C)(C[NH-])C[NH-].[Cl][Pt+2][Cl]`, the growth inhibition in assay [1] was -22.3%; in assay [2], 13.3%; in assay [3], 20.2%; in assay [4] it was 18.6%; in assay [5] it was 16.6%; in assay [6], 87.7% (active).

`CC1(C)C(=NNC(=S)NN)C(C)(C)C1=NNC(=S)NN`: the growth inhibition in assay [1] is 40.5%; in assay [2], 36%; in assay [3] it was 42.4%; in assay [4] it was 18.9%; in assay [5] it was 46.5%; in assay [6], 38.7%.

Regarding `O=C1NCCS(=O)(=O)N2CCC[C@@H]12`, the growth inhibition in assay [1] was 54.4%; in assay [2], -20%; in assay [3], 5.1%; in assay [4], 21.4%; in assay [5] it was -19.6%; in assay [6] it was -14.9%.

On to `Cc1nc2n(c1C(N)=O)CCS2`, for which the growth inhibition is 5.15% in assay [1]; -5.65% in assay [2]; -5% in assay [3]; -55.8% in assay [4]; -10.7% in assay [5]; -10.7% in assay [6].

Turning to `N#CC(C#N)=C(C#N)Nc1ccc(F)cc1`, the growth inhibition in assay [1] was 1%; in assay [2], -10.4%; in assay [3], -16.6%; in assay [4] it was -6.5%; in assay [5], -13.4%; in assay [6], -0.4%.

Take `CN(C)CC(CN(C)C)C(=O)/C=C/c1ccc(O)cc1`: the growth inhibition in assay [1] was 1.4%; in assay [2], -2.25%; in assay [3] it was 6.05%; in assay [4] it was 6.35%; in assay [5], 22.4%; in assay [6] it was 5.5%.

`O=C(c1ccc(Cl)cc1)N(C(=S)N1CCN(c2ccccc2)CC1)C1CCCCC1`: the growth inhibition is 7.95% in assay [1]; -11.3% in assay [2]; -19.5% in assay [3]; 22.7% in assay [4]; -21% in assay [5]; -4.05% in assay [6].

On to `COc1ccc(C(=O)N/N=C/c2cccc3ccccc23)cc1`, for which the growth inhibition in assay [1] is -3%; in assay [2], 36.5%; in assay [3], 13%; in assay [4] it was -23.1%; in assay [5], 43.8%; in assay [6], 33.6%.

With `CC(=O)c1ccc(OCc2ccccc2)cc1OCc1ccccc1`, the growth inhibition in assay [1] was 7%; in assay [2], 4.5%; in assay [3], -9.8%; in assay [4] it was 11.7%; in assay [5], 4.8%; in assay [6] it was -18.6%.

Consider `CCCCC1CCC(C(=O)O)=NC1` (stereo not given), for which the growth inhibition is 5.65% in assay [1]; 6.7% in assay [2]; 25.1% in assay [3]; -9.95% in assay [4]; -0.45% in assay [5]; -11.4% in assay [6].

Regarding `CN1CN=C(Sc2ccc(Cl)cc2[N+](=O)[O-])NC1`, the growth inhibition in assay [1] is -22.2%; in assay [2], -35.9%; in assay [3], -22.1%; in assay [4] it was -5%; in assay [5] it was -6.9%; in assay [6] it was -11.7%.

Consider `CC(C)(O)C(F)(F)F`, for which the growth inhibition is 13.8% in assay [1]; -5.85% in assay [2]; 27.1% in assay [3]; 12.2% in assay [4]; -3.4% in assay [5]; 25.5% in assay [6].

With `Cc1ccc(S(=O)(=O)OCC2C(COS(=O)(=O)c3ccc(C)cc3)C3C=CC2C32CC2)cc1` (stereo not given), the growth inhibition in assay [1] was -5.5%; in assay [2], -7.9%; in assay [3], 27.9%; in assay [4], 77.7% (active); in assay [5] it was 91% (active); in assay [6] it was 5.25%.

As to `CCCC(O)CN` (stereo not given), the growth inhibition in assay [1] is -5.65%; in assay [2] it was 18.2%; in assay [3], -12.7%; in assay [4], 9.4%; in assay [5], -0.85%; in assay [6] it was 24.9%.

With `CCC(Nc1ccccc1)C(=O)O` (stereo not given), the growth inhibition was -4.45% in assay [1]; -13.7% in assay [2]; -8.9% in assay [3]; -16.9% in assay [4]; -8.7% in assay [5]; 4.15% in assay [6].

`CN(C)c1nnnn1-c1c(N)n(C)c(=O)n(C)c1=O`: the growth inhibition in assay [1] was -30.1%; in assay [2] it was -23.2%; in assay [3], 0%; in assay [4], 6.4%; in assay [5], -26.8%; in assay [6], -27.1%.

Consider `Cc1cccc(-n2c(-c3ccccc3)cs/c2=N\N=C2/CSC(=O)N2Cc2ccccc2)c1`, for which the growth inhibition is -2.95% in assay [1]; -21.9% in assay [2]; 22.8% in assay [3]; -41.8% in assay [4]; 2.45% in assay [5]; -27.8% in assay [6].

For the molecule `COc1cc2[nH]c3c(c2cc1OC)CCN[C@]31CC[C@]2(CC3c4c(cc(OC)c(O)c42)CCN3C)C[C@H]1OC` (stereo not given in full), the growth inhibition was 10.8% in assay [1]; -6% in assay [2]; -16.4% in assay [3]; -2.9% in assay [4]; 7.95% in assay [5]; 7.35% in assay [6].

For the molecule `O=C(C(=O)c1ccco1)c1ccco1`, the growth inhibition in assay [1] was 64.1%; in assay [2] it was -0.45%; in assay [3], 34.1%; in assay [4], -24.6%; in assay [5], 21.1%; in assay [6], 35%.

`CCCc1ccccc1NC(=O)NCCCl`: the growth inhibition was -1.75% in assay [1]; -2.5% in assay [2]; -0.5% in assay [3]; -30.6% in assay [4]; -12.9% in assay [5]; 5.6% in assay [6].

As for `CC(O)CNC(=O)C(C)Oc1ccc(OCC2CCCCC2)cc1` (stereo not given), the growth inhibition in assay [1] is -2.8%; in assay [2], -12.9%; in assay [3], 6.65%; in assay [4], -9.7%; in assay [5] it was -53.7%; in assay [6], -15.9%.

For `Nc1ccccc1CN1C(=O)CCC1=O`, the growth inhibition in assay [1] is 0.25%; in assay [2], -6.8%; in assay [3] it was -12.4%; in assay [4], -14.9%; in assay [5], -10.1%; in assay [6] it was -14.2%.

For `NC(=S)N/N=C\C(CC(O)C(O)CO)=N\NC(N)=S` (stereo not given), the growth inhibition in assay [1] was 4.95%; in assay [2], 6.55%; in assay [3] it was 4.45%; in assay [4], 8.7%; in assay [5], 12.4%; in assay [6] it was 10.2%.

Consider `N#C/C(=C/c1cccc([N+](=O)[O-])c1)C(=O)O`, for which the growth inhibition in assay [1] is 38%; in assay [2], 10.6%; in assay [3] it was 22.6%; in assay [4], 12.9%; in assay [5], 15.8%; in assay [6], 38%.

In the case of `Cc1cc(N)ccc1N=Nc1ccc(S(=O)(=O)CCOS(=O)(=O)O)cc1`, the growth inhibition was 10.9% in assay [1]; -7.5% in assay [2]; -6.8% in assay [3]; -4.65% in assay [4]; -37.1% in assay [5]; -74.7% in assay [6].

Take `COc1ccc(NC(=O)CC(O)c2cccc(N)c2)cc1` (stereo not given): the growth inhibition is 22.3% in assay [1]; -26.4% in assay [2]; 26.3% in assay [3]; 7.1% in assay [4]; 25.1% in assay [5]; 12.5% in assay [6].
